Compounds without any hit were thinned out: in the full panel of roughly 83,000, 20% have a hit.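 The test compound was applied at a single concentration to cells in 96-well plates for 48 hours, and percent growth was recorded.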 Unmarked numbers belong to inactive results. Calls of active or inactive are those of the source. The calls were made as follows: active = growth percent below 10; inactive = the rest.

This experiment has as its system U251 CNS. Nature of the experiment: NCI-60 one-dose screen, 48 h (100 = growth as untreated, 0 = no growth, -100 = all killed). As to conditions: 10 µM unless noted.
For the molecule `COc1ccc(-c2cc(-c3ccc(N4CCOCC4)cc3)n3c(n2)nc2ccccc23)cc1OC`, the growth is 86.1%.
The same measure for `CCOC(=O)c1c(NC(=O)c2cccc(C(F)(F)F)c2)sc2c1CCC(=O)C2`: 3.77% (active).
Turning to `CN1CCN(c2ccc(Nc3nc(NCCCNS(=O)(=O)c4ccc(Cl)cc4)c4sccc4n3)cc2)CC1`, the growth was -11.3% (active).
The same measure for `CCOC(=O)C(=O)Nc1ccc2c(ccn2C(=O)c2cccc(F)c2)c1`: 105%; for `CCOc1cccc(/C(N)=N/C(N)=N/c2nc3ccccc3s2)c1`: 58.3%; for `CN1CCN(c2ccc(Nc3nc(NCCCNS(=O)(=O)c4ccc(C(F)(F)F)cc4)c4sccc4n3)cc2)CC1`: -83.4% (active).
The same measure for `Cc1ccc2c(n1)C(=O)C(Cl)=C(Nc1cccc(C(F)(F)F)c1)C2=O`: 95.7%.

These data come from PubChem BioAssay (NCI).
